Results taken from PubChem BioAssay AID1159580 (chemical genetic matrix, 2015).
Out of some 5,500 compounds screened, about 2,000 (36%) were called active. About 18% were inconclusive and are not listed. No stated cut-off is given here; in the data, active means normalized growth mostly below about 0.91 (no sharp cut-off); inconclusive means no clear call, values can overlap the other calls; inactive means mostly above about 0.92. The list shows a part of the results.

Experiment: chemical genetic growth profiling, strain panel (AID 1159580);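 further: tested at 20 µM; growth read once vehicle control cultures reached saturation at 30 °C; 1 = growth at the plate median or of vehicle wells; lower values mean less growth of the strain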
Conditions: growth OD
[1] = S. cerevisiae deletion strains, locus YDL101C, strain DUN1, active compounds read low
[2] = S. cerevisiae deletion strains, locus YHR030C, strain SLT2, active compounds read low

Measured: normalized growth

Cc1ccccc1C(=O)N1CCc2c([nH]c3ccccc23)C1C(F)(F)F (centres undefined)
inactive: S. cerevisiae deletion strains, locus YAR019C, strain CDC15, active compounds read low 0.982 | S. cerevisiae deletion strains, locus YBL105C, strain PKC1, active compounds read low 0.985 | S. cerevisiae deletion strains, locus YBR135W, strain CKS1, active compounds read low 0.986 | S. cerevisiae deletion strains, locus YBR136W, strain MEC1, active compounds read low 0.968 | S. cerevisiae deletion strains, locus YBR160W, strain CDC28, active compounds read low 0.988 | S. cerevisiae deletion strains, locus YDL017W, strain CDC7, active compounds read low 0.989 | S. cerevisiae deletion strains, locus YDL028C, strain MPS1, active compounds read low 0.979 | [1] 0.978 | S. cerevisiae deletion strains, locus YDL108W, strain KIN28, active compounds read low 0.98 | S. cerevisiae deletion strains, locus YDL132W, strain cdc53, active compounds read low 0.988 | S. cerevisiae deletion strains, locus YDL214C, strain PRR2, active compounds read low 0.938 | S. cerevisiae deletion strains, locus YDR052C, strain DBF4, active compounds read low 0.989 | S. cerevisiae deletion strains, locus YDR054C, strain cdc34, active compounds read low 0.976 | S. cerevisiae deletion strains, locus YDR226W, strain ADK1, active compounds read low 0.985 | S. cerevisiae deletion strains, locus YDR477W, strain SNF1, active compounds read low 0.962 | S. cerevisiae deletion strains, locus YER123W, strain YCK3, active compounds read low 0.9 | S. cerevisiae deletion strains, locus YER133W, strain GLC7, active compounds read low 0.948 | S. cerevisiae deletion strains, locus YFL009W, strain cdc4, active compounds read low 0.979 | S. cerevisiae deletion strains, locus YFL029C, strain CAK1, active compounds read low 0.972 | S. cerevisiae deletion strains, locus YFR003C, strain YPI1, active compounds read low 0.987 | S. cerevisiae deletion strains, locus YFR019W, strain FAB1, active compounds read low 0.954 | S. cerevisiae deletion strains, locus YFR028C, strain CDC14, active compounds read low 0.978 | S. cerevisiae deletion strains, locus YGR040W, strain KSS1, active compounds read low 0.927 | S. cerevisiae deletion strains, locus YGR052W, strain FMP48, active compounds read low 0.955 | S. cerevisiae deletion strains, locus YGR092W, strain DBF2, active compounds read low 0.978 | [2] 0.881 | S. cerevisiae deletion strains, locus YHR079C, strain IRE1, active compounds read low 0.878 | S. cerevisiae deletion strains, locus YHR082C, strain KSP1, active compounds read low 0.927 | S. cerevisiae deletion strains, locus YHR205W, strain SCH9, active compounds read low 0.83 | S. cerevisiae deletion strains, locus YIL147C, strain SLN1, active compounds read low 0.976 | S. cerevisiae deletion strains, locus YJL095W, strain BCK1, active compounds read low 0.908 | S. cerevisiae deletion strains, locus YJL128C, strain PBS2, active compounds read low 0.927 | S. cerevisiae deletion strains, locus YJL157C, strain FAR1, active compounds read low 0.976 | S. cerevisiae deletion strains, locus YJR016C, strain ILV3, active compounds read low 0.989 | S. cerevisiae deletion strains, locus YJR066W, strain TOR1 (second series), active compounds read low 0.934 | S. cerevisiae deletion strains, locus YJR066W, strain TOR1, active compounds read low 0.943 | S. cerevisiae deletion strains, locus YKL048C, strain ELM1, active compounds read low 0.977 | S. cerevisiae deletion strains, locus YKL067W, strain YNK1, active compounds read low 0.95 | S. cerevisiae deletion strains, locus YKL101W, strain HSL1, active compounds read low 0.909 | S. cerevisiae deletion strains, locus YKL193C, strain SDS22, active compounds read low 0.99 | S. cerevisiae deletion strains, locus YKL203C, strain TOR2, active compounds read low 1.01 | S. cerevisiae deletion strains, locus YLR133W, strain CKI1, active compounds read low 0.929 | S. cerevisiae deletion strains, locus YLR403W, strain SFP1, active compounds read low 0.93 | S. cerevisiae deletion strains, locus YML070W, strain DAK1, active compounds read low 0.905 | S. cerevisiae deletion strains, locus YMR001C, strain CDC5, active compounds read low 0.97 | S. cerevisiae deletion strains, locus YMR205C, strain PFK2 (second series), active compounds read low 0.945 | S. cerevisiae deletion strains, locus YMR277W, strain FCP1, active compounds read low 0.991 | S. cerevisiae deletion strains, locus YNL006W, strain LST8, active compounds read low 1 | S. cerevisiae deletion strains, locus YNL020C, strain ARK1, active compounds read low 0.95 | S. cerevisiae deletion strains, locus YNL161W, strain CBK1, active compounds read low 0.996 | S. cerevisiae deletion strains, locus YNL183C, strain NPR1, active compounds read low 0.894 | S. cerevisiae deletion strains, locus YNL207W, strain RIO2, active compounds read low 0.982 | S. cerevisiae deletion strains, locus YNL222W, strain SSU72, active compounds read low 0.991 | S. cerevisiae deletion strains, locus YNL307C, strain MCK1 (second series), active compounds read low 0.936 | S. cerevisiae deletion strains, locus YOL078W, strain AVO1, active compounds read low 0.991 | S. cerevisiae deletion strains, locus YOL136C, strain PFK27, active compounds read low 0.906 | S. cerevisiae deletion strains, locus YOR061W, strain CKA2, active compounds read low 0.953 | S. cerevisiae deletion strains, locus YOR119C, strain RIO1, active compounds read low 0.985 | S. cerevisiae deletion strains, locus YOR231W, strain MKK1, active compounds read low 0.891 | S. cerevisiae deletion strains, locus YOR329C, strain SCD5, active compounds read low 0.985 | S. cerevisiae deletion strains, locus YPL031C, strain PHO85, active compounds read low 0.963 | S. cerevisiae deletion strains, locus YPL153C, strain RAD53, active compounds read low 0.943 | S. cerevisiae deletion strains, locus YPL204W, strain HRR25, active compounds read low 0.945 | S. cerevisiae deletion strains, locus YPL209C, strain IPL1, active compounds read low 0.986 | S. cerevisiae deletion strains, locus YPR025C, strain CCL1, active compounds read low 0.989 | S. cerevisiae deletion strains, locus YPR106W, strain ISR1, active compounds read low 0.965 | S. cerevisiae deletion strains, locus YPR111W, strain DBF20, active compounds read low 0.966 | S. cerevisiae deletion strains, strain NNK1, active compounds read low 0.967 | S. cerevisiae deletion strains, strain TSCII, active compounds read low 0.988
active: S. cerevisiae deletion strains, locus YLR113W, strain HOG1, active compounds read low 0.799 | S. cerevisiae deletion strains, locus YPL256C, strain CLN2, active compounds read low 0.815

O=C(O)COCC(=O)N1CCc2c([nH]c3ccccc23)C1C(F)(F)F (centres undefined)
inactive: S. cerevisiae deletion strains, locus YAL013W, strain DEP1, active compounds read low 1.01 | S. cerevisiae deletion strains, locus YBR229C, strain ROT2, active compounds read low 0.998 | [1] 1.02 | S. cerevisiae deletion strains, locus YDL134C, strain PPH21, active compounds read low 1.01 | S. cerevisiae deletion strains, locus YDR150W, strain NUM1, active compounds read low 0.949 | S. cerevisiae deletion strains, locus YEL061C, strain CIN8, active compounds read low 1.01 | S. cerevisiae deletion strains, locus YGR078C, strain PAC10, active compounds read low 1.03 | [2] 1.06 | S. cerevisiae deletion strains, locus YHR087W, strain rtc3, active compounds read low 1.01 | S. cerevisiae deletion strains, locus YJR043C, strain POL32, active compounds read low 1.02 | S. cerevisiae deletion strains, locus YJR075W, strain HOC1, active compounds read low 1.06 | S. cerevisiae deletion strains, locus YKL190W, strain CNB1, active compounds read low 1.03 | S. cerevisiae deletion strains, locus YLR039C, strain RIC1, active compounds read low 1.03 | S. cerevisiae deletion strains, locus YLR058C, strain SHM2 (second series), active compounds read low 1.02 | S. cerevisiae deletion strains, locus YLR262C, strain YPT6, active compounds read low 0.998 | S. cerevisiae deletion strains, locus YML094W, strain GIM5, active compounds read low 1.04 | S. cerevisiae deletion strains, locus YMR219W, strain ESC1, active compounds read low 1 | S. cerevisiae deletion strains, locus YMR263W, strain SAP30, active compounds read low 0.954 | S. cerevisiae deletion strains, locus YMR307W, strain GAS1, active compounds read low 1.24 | S. cerevisiae deletion strains, locus YNL153C, strain GIM3, active compounds read low 1.01 | S. cerevisiae deletion strains, locus YNL298W, strain CLA4 (second series), active compounds read low 1.05 | S. cerevisiae deletion strains, locus YNL322C, strain KRE1, active compounds read low 1.02 | S. cerevisiae deletion strains, locus YNR030W, strain Alg12, active compounds read low 1.06 | S. cerevisiae deletion strains, locus YPL055C, strain LGE1, active compounds read low 0.961 | S. cerevisiae deletion strains, locus YPL241C, strain CIN2, active compounds read low 1.07 | S. cerevisiae deletion strains, locus YPR135W, strain CTF4, active compounds read low 1.05 | S. cerevisiae strains, strain wild type, active compounds read low 1.02
active: S. cerevisiae deletion strains, locus YLR085C, strain ARP6, active compounds read low 1.33 [resistant]
